Sampled rows, rich in hits. Any-hit rate of the full collection: about 6%.
PLK1 PBD inh: qHTS for Inhibitors of PLK1-PDB (polo-like kinase 1 - polo-box domain): Primary Screen; Plk1 PBD binding of FITC phosphopeptide, fluorescence polarization; Potency, µM, hits mostly inhibitors; 2.8% of 360,000 active; AID 720504, 2013; also: series mostly up to about 57 µM; nearly all actives have a fitted effect of over 65% in size
Target sequence (P53350 whole entry, looked up, the tested form may be a part): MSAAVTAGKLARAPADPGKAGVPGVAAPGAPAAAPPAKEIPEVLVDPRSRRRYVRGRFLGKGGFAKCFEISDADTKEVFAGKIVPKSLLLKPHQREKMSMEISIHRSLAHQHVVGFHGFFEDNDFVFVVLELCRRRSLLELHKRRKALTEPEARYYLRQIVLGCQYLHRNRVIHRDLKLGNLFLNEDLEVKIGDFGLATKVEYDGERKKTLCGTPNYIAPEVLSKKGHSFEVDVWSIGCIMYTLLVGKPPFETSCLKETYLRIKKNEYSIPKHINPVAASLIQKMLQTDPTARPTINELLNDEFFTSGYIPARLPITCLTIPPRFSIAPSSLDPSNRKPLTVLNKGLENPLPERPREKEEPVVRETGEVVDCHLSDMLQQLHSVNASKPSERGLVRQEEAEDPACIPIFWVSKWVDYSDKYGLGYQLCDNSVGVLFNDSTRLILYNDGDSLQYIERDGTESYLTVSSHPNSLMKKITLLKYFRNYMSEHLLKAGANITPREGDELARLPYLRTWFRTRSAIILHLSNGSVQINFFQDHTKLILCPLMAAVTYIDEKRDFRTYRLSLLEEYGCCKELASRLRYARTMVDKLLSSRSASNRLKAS
Sfp PPTase inh: qHTS Assay for Inhibitors of Bacillus subtilis Sfp phosphopantetheinyl transferase (PPTase); AID 1490, 2009; Biochemical Sfp PPTase activity, qHTS; 4'-phosphopantetheinyl transferase ffp (Bacillus subtilis), Q9F4F7; Potency, µM, hits mostly inhibitors; 3.5% of 310,000 active;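 also: the enzyme is Sfp with the accession as filed and its product quenches rhodamine fluorescence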
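Fluorescence-quenching assay with 15 nM Sfp, 5 uM rhodamine-CoA and 12.5 uM BHQ-2-labelled ybbR peptide in pH 7.6 Hepes/MgCl2 buffer. Enzyme was pre-incubated with compound for 15 min at room temperature. Rate was taken from the 30-min fluorescence change (525/598 nm).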
VDR inh: Inhibitors of the vitamin D receptor (VDR): qHTS; 0.93% of 400,000 active; VDR-SRC2-3 peptide fluorescence polarization, 2 h; Potency, µM, most hits filed as inhibitors; Vitamin D3 receptor (Homo sapiens), P11473
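Fluorescence polarization assay measuring small-molecule disruption of VDR binding to the coregulator peptide SRC2-3. Compounds were pin-transferred (23 nl) into the reagent mix and incubated 2 h at room temperature before reading.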
Tau fibril ThT: qHTS for Inhibitors of Tau Fibril Formation, Thioflavin T Binding | AID 1460, 2008 | Microtubule-associated protein tau (Homo sapiens), P10636 | Potency, µM (series often up to 57.4 µM), usual class: inhibitors | recombinant tau K18 P301L, heparin-induced fibrillization, ThT fluorescence | 2.1% of 270,000 active; also: nearly all actives have a fitted effect of over 55% in size
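In this qHTS, human K18 P301L tau is incubated with compound and heparin for 6 hr at 37 C, and Thioflavin T fluorescence then reports fibril load.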
Tau fluor counter: Counterscreen qHTS for Inhibitors of Tau Fibril Formation, Fluorescence Polarization; Potency, µM (doses to about 57.7 µM); 0.93% of 280,000 active; tau K18 P301L Alexa594 fluorescence, heparin fibrillization; also: nearly all actives have a fitted effect of over 55% in size
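Human tau K18 P301L (15 uM unlabeled, 0.24 uM Alexa 594-labeled) in 100 mM sodium acetate pH 7 with 20 uM heparin, 6 hr at 37 C. ThT 30 uM added, 1 hr ambient; Alexa 594 FP and total fluorescence read at 555/632 nm.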
Tau fibril FP: qHTS for Inhibitors of Tau Fibril Formation, Fluorescence Polarization; K18 P301L tau heparin fibrillization, Alexa594 FP, 6 h; 0.39% of 280,000 active; Microtubule-associated protein tau (Homo sapiens), P10636; AID 1468, 2008; Potency, µM (highest dose often 57.7 µM), usual class: inhibitors; also: nearly all actives have a fitted effect of over 55% in size
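Recombinant K18 P301L […], labeled with Alexa 594 at 0.24 uM over 15 uM unlabeled; heparin inducer 20 uM final; 37 C, 6 hr; FP endpoint.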
Large screens that a line does not name were inactive; ! = not confirmed by another sample; [ ] = remark or other dose. Calls follow the shape of the dose curve; as a rule, active = well fitted curve in the direction sought with a large enough effect; inconclusive = small, poorly fitted or top-dose-only effect, or another doubt; inactive = no such curve, though single readings can be large; an effect the other way counts as inactive or inconclusive.

CCN1CCN(Cc2ccc(NC(=O)c3cc(NC(=O)C(=O)c4c[nH]c5ccccc45)cc(OC)c3)cc2C(F)(F)F)CC1	Sfp PPTase inh 50µM, Tau fluor counter inconclusive, Tau fibril FP 14µM
Cc1cc2c(cc1C)N(C(=O)CSc1nncn1C)C(C)(C)c1ssc(=S)c1-2	Tau fibril ThT 20µM
Cc1[nH]c2ccccc2c1C(=O)/C=C\c1ccccc1Cl	Tau fibril ThT inconclusive, Tau fluor counter inconclusive, Tau fibril FP inconclusive
CC(=O)c1ccc(NC(=O)COC(=O)c2ccccc2Nc2ccccc2)cc1	PLK1 PBD inh 26.7µM, VDR inh inconclusive, Tau fluor counter inconclusive, Tau fibril FP inconclusive
O=C(CSc1nc2c([nH]c3ccccc32)c(=O)n1-c1ccccc1F)Nc1cccc(Cl)c1	Tau fluor counter inconclusive, Tau fibril FP inconclusive (no result: PLK1 PBD inh, Sfp PPTase inh)
O=[N+]([O-])c1cccc(-c2nc(-c3cccs3)c(-c3cccs3)[nH]2)c1	Tau fibril ThT inconclusive, Tau fluor counter 11µM[quencher]
Cc1cc2c(cc1S(=O)(=O)CCC(=O)N1CCCC(C)C1)OCC(=O)N2 (stereo not drawn)	none (no result: PLK1 PBD inh, Sfp PPTase inh)
CC(C)c1ccc(NC(=O)CSC2=Nc3ccccc3C3=NC(CC(=O)NCc4ccc(F)cc4)C(=O)N23)cc1 (stereo not drawn)	Tau fibril ThT inconclusive, Tau fluor counter inconclusive (no result: PLK1 PBD inh, Sfp PPTase inh)
NCCS	PLK1 PBD inh inconclusive, Sfp PPTase inh 79.4µM!, VDR inh 22.4µM, Tau fibril ThT 15.8µM, Tau fluor counter inconclusive, Tau fibril FP inconclusive
O=C1OC2(CCCCC2)OC(=O)C1=CNc1ccc2c(c1)OCO2	none
Cc1cc(O)c2c(c1O)C(=O)[C@]13C(=C2O)C(=O)[C@@H]2[C@@H](O)[C@H]1[C@@H]1[C@H](O)[C@H]3C(=O)C3=C(O)c4c(O)cc(C)c(O)c4C(=O)[C@]312	PLK1 PBD inh 29.9µM (no result: Sfp PPTase inh, Tau fibril ThT, Tau fluor counter, Tau fibril FP)
COc1cccc(N2CCN(C(=O)CCCn3c(=O)[nH]c4ccc(Br)cc4c3=O)CC2)c1	Tau fibril ThT inconclusive, Tau fluor counter inconclusive (no result: PLK1 PBD inh, Sfp PPTase inh)
Cc1ccc(SCc2[nH]nc3c2C(c2ccc(C)o2)C(C#N)=C(N)O3)cc1 (stereo not drawn)	PLK1 PBD inh inconclusive, Sfp PPTase inh inconclusive, Tau fibril ThT 14.1µM, Tau fluor counter inconclusive, Tau fibril FP inconclusive
COc1ccc(NC(=O)c2c[nH]n3c(=O)cc(C4CCN(C(=O)OC(C)(C)C)CC4)nc23)cc1Cl	PLK1 PBD inh 24µM
CCOc1cc(C(c2c(C)[nH][nH]c2=O)c2c(C)[nH][nH]c2=O)ccc1OC(=O)c1cccc([N+](=O)[O-])c1	Tau fibril ThT inconclusive, Tau fluor counter inconclusive
CCCCC[n+]1ccn(-c2nc3ccccc3nc2[N-]S(=O)(=O)c2ccc(C)cc2)c1	Sfp PPTase inh 56.2µM
Cc1ccc(Cc2c(-c3cccc(Cl)c3)nc3c4ccccc4ccn23)cc1	none (no result: Sfp PPTase inh, VDR inh, Tau fibril ThT, Tau fluor counter, Tau fibril FP)
CC(C)OC(=O)c1cccc(C(=O)Oc2ccc(Br)cc2)n1	Tau fibril ThT inconclusive
O=c1cc(-c2ccccc2)nc2cc(-c3ccco3)[nH]n12	Sfp PPTase inh 25.1µM, Tau fibril ThT inconclusive
Cc1ccc2c(c1)N(C(=O)CSc1nncn1C)C(C)(C)c1ssc(=S)c1-2	Tau fibril ThT inconclusive
O=C1[C@H]2[C@H]3[C@H](O)[C@H](O)C/C(=N/OC[C@@H](O)COCc4ccco4)[C@H]3CC[C@@H]2C(=O)N1c1cccc(Oc2ccccc2)c1	none (no result: PLK1 PBD inh, VDR inh)
COc1ccc(C(O)c2nc3ccccc3n2C(C)C)cc1 (stereo not drawn)	PLK1 PBD inh 24µM, VDR inh inconclusive
CC(=O)Nc1nc(C)c(C(C)=O)s1	none
COc1ccc(CNC(=O)c2nn(C)c3c2CS(=O)(=O)c2ccccc2-3)cc1	VDR inh 79.4µM!
CCc1ccc(NC(=O)N2CCN(Cc3cc(=O)n4nc(-c5ccccc5OC)sc4n3)CC2)cc1	none (no result: PLK1 PBD inh, Sfp PPTase inh)
O=C(NCc1ccc(F)cc1)c1cccc(N2CCCS2(=O)=O)c1	none (no result: PLK1 PBD inh, Sfp PPTase inh)
Cc1ccc(C(=O)C2=C(O)C(=O)N(Cc3ccco3)C2c2cccc(Br)c2)o1 (stereo not drawn)	Sfp PPTase inh 56µM (no result: Tau fibril ThT, Tau fluor counter, Tau fibril FP)
Cc1ccc2[nH]c(C)c(/C=N/Nc3nc4ccccc4s3)c2c1	Tau fibril ThT 14µM, Tau fluor counter 10µM[quencher], Tau fibril FP inconclusive
COCc1ccc(CN2CCCCC2C(=O)Nc2ccc(Oc3ccccc3)nc2)o1 (stereo not drawn)	none (no result: Tau fibril ThT, Tau fluor counter, Tau fibril FP)
COCC(=O)N1CCC2(CCCN(c3ccc(-c4ccccc4)cc3)C2)CC1	VDR inh 50µM (no result: PLK1 PBD inh, Tau fibril ThT, Tau fluor counter, Tau fibril FP)
CCOC(=O)c1c(NC(=O)c2cc(Cl)ccc2Cl)sc2c1CCCC2	none (no result: PLK1 PBD inh, Sfp PPTase inh)
CC(/C=C1\SC(=S)N(CCCC(=O)Nc2ccc(C(=O)O)c(O)c2)C1=O)=C\c1ccccc1	PLK1 PBD inh 26.7µM, Sfp PPTase inh inconclusive, VDR inh inconclusive, Tau fibril ThT 5.01µM, Tau fluor counter inconclusive
CC(=NNC(=O)c1cc(C)nc2ccccc12)c1ccc(N2CCOCC2)cc1	none (no result: Sfp PPTase inh, Tau fibril ThT, Tau fluor counter, Tau fibril FP)
CCCCS(=O)(=O)c1oc(-c2ccc(F)cc2)nc1S(=O)(=O)c1ccccc1	VDR inh inconclusive (no result: PLK1 PBD inh, Sfp PPTase inh)
